# Screening data from PubChem BioAssay.
# Peg3 prom inh – Peg3 promoter activity inhibition | 1.7% of 360,000 active | HeLa PEG-Prom luciferase reporter, luminescence, overnight | inhibition, % at 20 µM;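 active means inhibition of at least 50% at 20 µM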
# MITF TRPM1 inh – reduces MITF-dependent TRPM1 promoter luciferase signal. SK-MEL-5 TRPM1 promoter luciferase, 24 h. 0.83% of 330,000 active. inhibition, % at 12.5 µM;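 active means mean inhibition across replicates of 60% or more, whatever share of single replicates reaches that level; inconclusive means some that reach 60%, reason not given; inactive means mean inhibition across replicates below 60%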
# CF NFkB inh – inhibitors of cystic fibrosis induced NF-kB; 0.86% of 360,000 active; inhibition, % at 5 µM; KKLEB NF-kB-GFP reporter, PAF-induced, GFP fluorescence overnight;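 active means at least 50% inhibition at 5 µM, scaled per plate between neutral and stimulator controls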;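 further: PAF is a Pseudomonas aeruginosa culture filtrate used as stimulus; plate controls were PAF-stimulated DMSO wells for no effect and unstimulated DMSO wells for full effect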
# HIF-2a block – HIF-2a inhibition; 786-0 RCC cells HIF-2a reporter, luciferase luminescence, overnight; 0.72% of 360,000 active; inhibition, % at 18.8 µM;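 active means inhibition of the luminescence signal of 40% or more relative to plate controls, in a single-dose primary screen at 18.75 µM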
# ABHD5 PLIN5 PPI – blocks binding of human ABHD5 to perilipin-5; AID 602281; 0.78% of 360,000 active; inhibition, % at 4 µM; Split G. princeps luciferase complementation, luminescence, 4 h; Q00G26+Q8WTS1;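 active means inhibition above the mean inhibition across every tested compound plus 3 SD, cut at about 22% in these data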;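 further: 0% = DMSO only wells and the 100% control is not disclosed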
# Target sequence (Q00G26 whole entry, looked up): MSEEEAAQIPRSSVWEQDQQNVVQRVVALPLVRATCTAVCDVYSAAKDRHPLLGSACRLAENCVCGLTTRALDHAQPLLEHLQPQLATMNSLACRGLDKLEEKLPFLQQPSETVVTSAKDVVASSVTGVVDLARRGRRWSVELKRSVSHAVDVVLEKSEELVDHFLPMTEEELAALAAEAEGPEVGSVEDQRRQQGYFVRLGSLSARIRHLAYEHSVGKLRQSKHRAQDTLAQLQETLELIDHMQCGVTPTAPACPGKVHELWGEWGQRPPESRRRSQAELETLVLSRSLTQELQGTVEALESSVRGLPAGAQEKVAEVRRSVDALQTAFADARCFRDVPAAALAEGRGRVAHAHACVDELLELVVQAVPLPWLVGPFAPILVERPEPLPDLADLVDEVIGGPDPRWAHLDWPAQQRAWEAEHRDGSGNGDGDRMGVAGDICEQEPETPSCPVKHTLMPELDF
# Target sequence (Q8WTS1 whole entry, looked up): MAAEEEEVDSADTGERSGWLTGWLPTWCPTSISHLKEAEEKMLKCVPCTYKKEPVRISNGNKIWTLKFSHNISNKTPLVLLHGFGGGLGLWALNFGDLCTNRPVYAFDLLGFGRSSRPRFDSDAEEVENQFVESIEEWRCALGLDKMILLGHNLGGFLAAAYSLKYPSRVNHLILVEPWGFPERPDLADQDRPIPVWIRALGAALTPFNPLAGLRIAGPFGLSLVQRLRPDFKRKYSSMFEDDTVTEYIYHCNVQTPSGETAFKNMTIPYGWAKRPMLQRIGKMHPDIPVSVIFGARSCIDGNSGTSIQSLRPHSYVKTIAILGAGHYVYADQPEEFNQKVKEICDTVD
# KKLEB tox – reduces viability of KKLEB cystic fibrosis airway cells | 0.36% of 360,000 active | KKLEB CF airway cells viability, ATPlite luminescence, overnight; hits give low values; cells stimulated with P. aeruginosa culture filtrate | activity change (cytotoxicity), % at 5 µM | AID 602141;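 active means corrected activity change at or below -50% at 5 µM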
# The depositor's hits bear a star; ? = inconclusive; nt = no result shown. Most compounds without a hit are left out; they make up all but 3.1% or so of the library.
SMILES,Peg3 prom inh,MITF TRPM1 inh,CF NFkB inh,HIF-2a block,ABHD5 PLIN5 PPI,KKLEB tox
COc1ccc(C(=O)N2CCN(c3ccc([N+](=O)[O-])c(NCCc4ccc(OC)c(OC)c4)c3)CC2)cc1,30.2,78.5*,-5.3,9.4,-1.8,11.7
Cc1ccc(-c2nc(-c3ccccn3)no2)cc1[N+](=O)[O-],-68.2,-3.4,-17.7,-68.1,-2.9,-1.6
Cc1ccc(NC(=O)CC2SC3=NCCN3C2=O)cc1 (centres undefined),20.8,-18.4,-3.7,11.1,22.9*,0.4
COc1ccc(NC(=S)NNc2ccc([N+](=O)[O-])cc2S(=O)(=O)Nc2ccc(C)cc2C)cc1,52.5*,3.5,46.1,-4.3,-23.2,-29.4
CCCCCN(C(=O)CCC(=O)OCc1ccc(C(C)C)cc1)c1c(N)n(CCCC)c(=O)[nH]c1=O,11.0,4.2,54.5*,-4.6,-1.6,-54.4*
O=C(Nc1ccc2cn[nH]c2c1)c1c(Cl)cccc1Cl,-35.0,-10.1,4.2,7.3,0.8,-4.3
CC(C)(C)NC(=O)C(c1ccncc1)N(Cc1cccs1)C(=O)Cn1nnc(-c2cccs2)n1 (centres undefined),62.6*,13.0,5.2,19.8,-2.8,-3.6
CCC(=O)OCCNc1cc(SCCC(=O)OC)c2nonc2c1[N+](=O)[O-],29.8,-6.8,12.6,17.3,-13.8,2.4
COC(=O)C1=C(C(=O)OC)[C@@H]2N(Cc3ccccc3)c3ccccc3[C@@]23C[C@@H](C(=O)OC)N(C(=O)c2cccs2)C3=N1,81.4*,2.4,38.1,-0.5,-4.7,-15.5
CC(C)c1ccc(CCNC(=O)CCNC(=O)c2ccc(Br)cc2)cc1,1.5,-6.3,27.0,6.9,2.2,4.0
CCn1c(SCC(=O)N/N=C(\C)c2ccncc2)nnc1-c1ccc(C)cc1,22.4,nt,4.8,5.9,1.9,8.9
COc1ccc(NC(=S)/N=C(\N)Nc2nc(C)c3ccc(C)cc3n2)cc1,53.0*,8.9,-19.8,-1.6,-26.0,-4.6
CCOc1ccc(OCC(=O)Nc2nccs2)cc1,59.0*,52.2,-1.6,37.6,1.1,-8.6
Cc1cccc(NC(c2ccc(O)cc2)c2ccc3ccc(C)nc3c2O)n1 (centres undefined),42.2,6.3,45.8,54.6*,5.6,-13.6
COc1ccc(C2c3ccc(O)cc3Oc3ncn(Cc4ccco4)c(=N)c32)cc1 (centres undefined),6.9,7.3,17.6,5.4,10.4,-11.3
O=C(CN(C(=O)CNS(=O)(=O)c1ccc(F)cc1)C1CCCC1)NCc1ccco1,6.7,-5.7,-6.8,4.4,11.3,10.9
COc1cc2[nH]c(=S)nc(NCc3ccccn3)c2cc1OC,6.0,8.8,-2.0,-2.3,-11.1,8.7
CN(C)CCNC(=O)/C(=C/c1ccc(-c2cccc([N+](=O)[O-])c2)o1)NC(=O)c1ccccc1,7.4,-0.6,3.8,-10.9,1.7,-1.9
COc1ccc(NC(=O)CN2C(=O)CSC(C)C2=O)cc1 (centres undefined),54.8*,1.5,3.7,15.7,3.3,3.8
CN(c1ccccc1)S(=O)(=O)c1cccc(NS(=O)(=O)c2cccc(C(=O)O)c2)c1,12.8,2.4,-14.5,7.5,22.0*,1.7
O=C1/C(=C/c2ccccn2)COc2ccccc21,-1.6,-4.6,-37.4,-13.9,8.2,16.2
COc1ccc(C(=O)C2CCCN(C(=O)c3ccc4cc[nH]c4c3)C2)c(C)c1 (centres undefined),6.5,16.2,6.9,-0.2,-7.6,-7.4
CCCCCCN1C[C@@H](O)[C@H](n2cc(COC(=O)c3ccccc3)nn2)C[C@@H]1c1ccc(OC)cc1,-3.8,nt,-56.5,2.2,0.7,14.3
CC(=O)N1CCc2c(sc(NC(=O)c3ccc([N+](=O)[O-])o3)c2C#N)C1,109.4*,95.0*,98.2*,-10.9,17.0,-63.8*
COc1ccccc1NC(=O)Nc1nc(C(N)C2CCCCC2)cs1 (centres undefined),82.1*,nt,6.9,3.3,3.1,-13.9
SMILES,Peg3 prom inh,MITF TRPM1 inh,CF NFkB inh,HIF-2a block,ABHD5 PLIN5 PPI,KKLEB tox
C#CCOCCOCCOCCNc1nc(N2CCN(C(=O)CCCCCCCCCCNC(=O)[C@H]([C@@H](C)CC)n3cc(CCCCN=C(N)N)nn3)CC2)nc(N2CCN(C(=O)CCCCCCCCCCNC(=O)[C@H](CO)n3cc(CCCCCN)nn3)CC2)n1,27.7,85.2*,8.3,0.1,47.5*,10.2
COC(=O)C(=C/C=C/c1ccco1)C(=O)OC,-20.0,-10.7,-6.6,-16.5,22.8*,9.4
N#C/C(=C(/O)c1ccc([N+](=O)[O-])o1)c1nc2ccccc2[nH]1,76.7*,87.5*,94.0*,38.7,2.0,-28.7
COc1ccc(Cn2c(-c3ccc(C)cc3)nc3c(c(=O)c4ccccc4n3C)c2=O)cc1,28.4,-4.9,18.7,10.7,5.0,-0.2
CCN(CC)c1ccc(N2C(=O)/C(=C\c3cccnc3)SC2=S)cc1,23.5,20.6,4.5,10.8,-1.9,4.1
Cc1ccc(S(=O)(=O)N2[C@@H](c3ccc(Br)cc3)C(C(=O)O)=CC[C@H]2c2ccc(C(C)C)cc2)cc1,25.2,2.4,47.7,1.7,0.8,6.4
Cc1ccc2nc(-c3ccc(NC(=S)NCC(C)(C)CN(C)C)cc3)sc2c1,60.5*,-12.5,16.5,-210.9,21.4,-20.6
N#CC(=C1C=CC(=NO)C(Cl)=C1)c1ccccc1,39.4,nt,50.1*,-46.1,1.2,-6.3
Cc1ccc2ncnc(Nc3ccccc3)c2c1,-5.8,22.5,27.6,-15.3,-1.7,-15.4
CCCCCCCCCCOC(=O)Cn1c(COc2ccccc2)[n+](C)c2ccccc21,100.0*,11.5,71.2*,-12.0,11.8,-61.8*
C[C@@]12CC[C@H]3OC(=O)C=C3C1CC[C@@]13CC(CCC12)[C@](CO)(O[C@H]1O[C@H](CO)[C@@H](O)[C@H](O)[C@H]1O)C3 (some centres undefined),-0.7,4.8,5.3,4.8,-10.5,12.5
CC(=O)NC1(c2ccccc2)CCN(c2cc(C)nc(-c3ccccc3)n2)CC1,9.4,-3.2,20.8,33.3,11.4,-6.4
COc1ccc2c(c1OC)C(=O)O[C@@H]2[C@H]1c2c(cc3c(c2OC)OCO3)CCN1C,-0.6,-10.8,-1.0,8.5,-5.3,6.0
CCCCNc1c(-c2cccc(-c3ccc(OC)cc3)c2)nc2cc(C)ccn12,88.7*,6.5,20.1,-80.5,-15.8,-13.0
CN1C=C/C(=C\c2cc[n+](C)c3ccccc23)c2ccccc21,10.7,76.8*,56.1*,-12.7,-10.0,-28.8
O=C(O)CCCNC(=O)c1ccccn1,16.6,-4.7,5.2,22.9,-0.5,4.6
COc1cc2c(cc1OC)C(c1cc(C)ccc1C)CC(=O)N2 (centres undefined),3.0,6.6,6.6,21.1,4.9,-3.6
